Some compounds were tested as several samples or in several runs, with calls that do not always agree. Activity calls are given as the source filed them. How the source made its calls: active means hit-call score of the fitted dose curve at least 0.9, where 1 is the maximum; inactive means score below 0.9.
Assay: CEETOX_H295R_MTT_cell_viability: Viability Assessment in the CeeTox HT-H295R MTT Assay (AID 2283718);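 on AC50: curve fitted both ways so AC50 may mark viability loss or gain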
Protocol: CEETOX_H295R is a cell-based, multiplexed-readout assay that uses H295R, a human adrenal gland cell line, with measurements taken at 48 hours after chemical dosing in a 96-well plate.CEETOX_H295R_MTT_cell_viability is one of 23 assay component(s) measured or calculated from the CEETOX_H295R assay. It is designed to make measurements of cell number, a form of viability reporter, as detected with […] signals by MTT cytotoxicity assay technology.The assay component endpoint CEETOX_H295R_MTT_cell_viability was analyzed with bidirectional fitting relation to DMSO as the negative control and baseline of activity. Using a type of viability reporter in the MTT cytotoxicity assay, gain or loss-of-signal activity can be used to monitor cellular processes to understand changes in proliferation. To generalize the intended target to other relatable targets, this assay endpoint is annotated to cell cycle, where the subfamily is proliferation.
Cell culture and media preparation procedures were conducted in accordance with OECD Test No. 456 guidelines, with minor modifications. H295R cells (ATCC CRL-2128) were expanded for 5 passages and frozen in batches in liquid nitrogen. Prior to the steroidogenesis assay, H295R cells were thawed and passed at least 4 times. The maximum passage was 10. Cells were maintained in a 1:1 mixture of DMEM/F12 supplemented with 5ml/L ITS+ Premix (BD Bioscience) and 12.5 ml/L Nu-Serum (BD Bioscience). After seeding cells into 96-well plates at 50-60% confluency, cells were allowed to adhere overnight. Prior to chemical testing, culture medium was replaced with 175 uL medium containing 10 uM forskolin to stimulate steroidogenesis for 48 hours. Following prestimulation, forskolin medium was replaced with medium containing test chemical solubilized in DMSO (ensuring a final concentration of 0.1% DMSO). Test chemicals were incubated for 48 hours, then the medium was removed and split into 2 vials containing approximately 75uL each, and stored at -80 C prior to hormone analysis. For steroid quantification, media samples were shipped to OpAns, LLC (Durham, NC) on dry ice, and samples were thawed to room temperature prior to liquid-liquid extraction. Steroid hormones were extracted from media samples using methyl tertbutyl ether (MTBE). An extra derivatization with dansyl chloride was included for estrogen (estrone and estradiol) detection only. Steroid hormones were separated by HPLC, eluted using a reverse phase C18 gradient with electrospray positive ionization, followed by quantification by tandem mass spectrometry (MS/MS). Data were acquired on a MassHunter Workstation Acquisition version B03.01 (Agilent Technologies, Inc.) and processed using MassHunter Quantitative Analysis for QQQ. Accuracy was determined for each hormone analyte from 3 standards to determine upper and lower limits of quantification (ULOQ and LLOQ, respectively) using a 7-point standard curve. Precision and accuracy of the extraction and quantification methods were calculated as the percent relative standard deviation (%RSD) of the spiked standards and percent spiked standard recovered, respectively. The goal was to achieve 100% accuracy (i.e., recover all spiked-in standard at quantification with minimal loss during run time) and good precision (i.e., have %RSD <15% to ensure reproducibility). Test medium was removed following chemical exposure, and cell viability was evaluated in the same wells by MTT. MTT procedures were as follows: after removal of test medium, 500 uL of 0.5 mg/ml of 3-[4,5-dimethylthiazol-2-y]2,5-diphenyltetrazoliumbromide solution was added to the cells. Following a 4-hour incubation at 37 C and 5% CO2 to allow formazan-crystal formation, the MTT solution was removed and blue formazan salt crystals were solubilized using 500uL anhydrous isopropanol with shaking for 20 minutes. Absorbance was read at 570 and 650nm using a Packard Fusion microplate reader. […]

Row | Structure (SMILES) | outcome | AC50
1 | Clc1ccccc1-c1nnc(-c2ccccc2Cl)nn1 | inactive | –
2 | CNC(=O)/C=C(\C)OP(=O)(OC)OC | inactive | –
3 | CC[C@H](C)[C@H]1O[C@]2(C=C[C@@H]1C)C[C@@H]1C[C@@H](C/C=C(\C)[C@@H](O[C@H]3C[C@H](OC)[C@@H](O[C@H]4C[C@H](OC)[C@@H](O)[C@H](C)O4)[C@H](C)O3)[C@@H](C)/C=C/C=C3\CO[C@@H]4[C@H](O)C(C)=C[C@@H](C(=O)O1)[C@]34O)O2 (tested in a mixture with another compound) | inactive | –
4 | CCC(C)Nc1c([N+](=O)[O-])cc(C(C)(C)C)cc1[N+](=O)[O-] (stereo not given) | – | 46.9 µM (active)
5 | CNC(=O)CSP(=S)(OC)OC | inactive | –
6 | CNC(=O)Oc1ccccc1OC(C)C | inactive | –
7 | COP(=S)(OC)Oc1ccc(SC)c(C)c1 | inactive | –
8 | CCCN(CCOc1c(Cl)cc(Cl)cc1Cl)C(=O)n1ccnc1 | inactive | 50 µM (active)
9 | Oc1ccc(Cl)cc1Cc1ccccc1 | inactive | –
10 | C#CCN1C(=O)COc2cc(F)c(N3C(=O)C4=C(CCCC4)C3=O)cc21 | inactive | –
11 | CCc1ccc(C(=O)NN(C(=O)c2cc(C)cc(C)c2)C(C)(C)C)cc1 | inactive | –
12 | O=C1c2ccccc2C(=O)N1SC(Cl)(Cl)Cl | inactive | –
13 | Oc1cc(Cl)ccc1Oc1ccc(Cl)cc1Cl | inactive | 0.0234 µM (active)
14 | COP(=S)(OC)Oc1ccc([N+](=O)[O-])cc1 | inactive | –
15 | CC(C)N(C(=O)COc1nnc(C(F)(F)F)s1)c1ccc(F)cc1 | inactive | –
16 | CCS(=O)(=O)c1cccnc1S(=O)(=O)NC(=O)Nc1nc(OC)cc(OC)n1 | inactive | –
17 | CC(C)OC(=O)Nc1cccc(Cl)c1 | inactive | –

Row | Structure (SMILES) | outcome | AC50
18 | CNC(=O)Oc1cccc(N=CN(C)C)c1 | inactive | –
19 | O=C(Nc1ccccc1)Nc1cnns1 | – | 65.5 µM (active)
20 | C[C@H]1[C@H](c2ccc(Cl)cc2)SC(=O)N1C(=O)NC1CCCCC1 | – | 0.000405 µM (active)
21 | CC(C)(C)C(O)/C(=C\c1ccc(Cl)cc1Cl)n1cncn1 (stereo not given) | inactive | –
22 | ClC1C(Cl)C(Cl)C(Cl)C(Cl)C1Cl (stereo not given) | inactive | –
23 | CC1(C)C(C=C(Cl)Cl)C1C(=O)OC(C#N)c1ccc(F)c(Oc2ccccc2)c1 (stereo not given) | inactive | –
24 | O=[N+]([O-])/N=C1\NCCN1Cc1ccc(Cl)nc1 | inactive | –
25 | O=[N+]([O-])c1c(Cl)c(Cl)c(Cl)c(Cl)c1Cl | inactive | –
26 | COc1nn(CSP(=S)(OC)OC)c(=O)s1 | inactive | –
27 | CCN(CC)C(=O)SCc1ccc(Cl)cc1 | inactive | –
28 | CCC(C)(C)C(=O)OC1=C(c2ccc(Cl)cc2Cl)C(=O)OC12CCCCC2 | inactive | –
29 | CC(C)(C)C(O)C(Oc1ccc(Cl)cc1)n1cncn1 (stereo not given) | inactive | –
30 | CCCN(CCC)c1c([N+](=O)[O-])cc(C(F)(F)F)cc1[N+](=O)[O-] | inactive | –
31 | O=C(O)COc1ccc(Cl)cc1Cl | inactive | –
32 | O=C(NC(=O)c1c(F)cccc1F)Nc1ccc(OC(F)(F)C(F)OC(F)(F)F)c(Cl)c1 (stereo not given) | – | 1.97 µM (active)
33 | N#Cc1c(Cl)c(Cl)c(Cl)c(C#N)c1Cl | inactive | –

From PubChem BioAssay (EPA / NIEHS)
